The values below come from PubChem BioAssay (NCI).

Test systems include T-47D breast; BT-549 breast; MDA-MB-435 melanoma; SW-620 colon; MCF7 breast; HCT-116 colon; HCC-2998 colon; KM12 colon.
Test in all cases: NCI-60 one-dose screen, 48 h (100 = growth as untreated, 0 = no growth, -100 = all killed)
What all share (conditions): 10 µM unless noted

This is part of a sample that, as a whole, favours compounds with a hit. Of some 83,000 tested, about 20% had one in any assay.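 Note: values are percent growth. 100 is the growth of untreated cells, values between 100 and 0 indicate rising inhibition; between -100 and 0 indicates cell death.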 Values without a mark were called inactive. The source made the active and inactive calls. Rule for the calls: active = growth percent below 10; inactive = the rest.

Consider `COc1ccc(C/C(=C(\C)c2ccc(OCCN3CCCC3)cc2)c2ccc(OCCN3CCCC3)cc2)cc1`, for which the growth was 77.6% in the experiment on T-47D breast; 85% in the experiment on BT-549 breast; -77.2% (active) in the experiment with MDA-MB-435 melanoma; -35.4% (active) with SW-620 colon; -7% (active) with MCF7 breast; 24.9% with HCT-116 colon. For the same molecule, the growth with HCC-2998 colon is 68.9%; with KM12 colon it was 47.9%.

As for `O=C1C=CC(=O)N1c1cccc(Cl)c1`, the growth in the experiment on T-47D breast is 93.7%; with BT-549 breast it was 108%; with MDA-MB-435 melanoma, 101%; in the experiment with SW-620 colon, 76%; in the experiment with MCF7 breast, 112%; in the experiment on HCT-116 colon, 89.7%. The growth in the experiment on HCC-2998 colon and in the experiment with KM12 colon was 104% in each case.

In the case of `O=C(NCCc1ccccc1)Nc1ccc2cc3ccc(NC(=O)NCCc4ccccc4)cc3nc2c1`, the growth is 29.7% in the experiment with T-47D breast; 70.6% with BT-549 breast; -13.7% (active) in the experiment with MDA-MB-435 melanoma; 1.33% (active) with SW-620 colon; 0.969% (active) in the experiment on MCF7 breast; -32.5% (active) in the experiment with HCT-116 colon. The growth with HCC-2998 colon was -8.17% (active); with KM12 colon, 47.7%.

For `CN1CCN(CCNc2nccc(-c3c(-c4cccc(O)c4)nc4sccn34)n2)S1(=O)=O`, the growth in the experiment on T-47D breast is 68.5%; with BT-549 breast it was 52.3%; in the experiment with MDA-MB-435 melanoma, 29.2%; with SW-620 colon, 65.4%; in the experiment on MCF7 breast, 71.3%; in the experiment on HCT-116 colon, 25.1%. The growth in the experiment on HCC-2998 colon is 88%; in the experiment on KM12 colon, 34.4%.

In the case of `Cn1cc(-c2nc(-c3c[nH]c4c(Cl)nccc34)cs2)c2cc(F)ccc21`, the growth is 48.6% with T-47D breast; 118% in the experiment on BT-549 breast; 98.6% in the experiment on MDA-MB-435 melanoma; 102% in the experiment on SW-620 colon; 68.1% in the experiment on MCF7 breast; 105% in the experiment on HCT-116 colon. Moreover, the values for the growth in the experiment with HCC-2998 colon and in the experiment on KM12 colon were 119% and 96.4%, respectively.

`COc1cc2nc(-c3ccc(C(F)(F)F)cc3)cc(OCCCN3CCOCC3)c2cc1OC`: the growth in the experiment with T-47D breast is 16.2%; in the experiment with BT-549 breast, 30.5%; with MDA-MB-435 melanoma it was -26% (active); with SW-620 colon, 25.9%; in the experiment with MCF7 breast, 44.4%; in the experiment with HCT-116 colon, 15.1%. In addition, the growth in the experiment with HCC-2998 colon is 43.4%; in the experiment on KM12 colon it was 27.5%.

Regarding `CCCCCCCCO/N=C\c1c2c(O)c3c(O)c(C)c4c(c3c1O)C(=O)C(C)(O/C=C\C(OC)C(C)C(OC(C)=O)C(C)C(O)C(C)C(O)C(C)/C=C\C=C(\C)C(=O)N2)O4` (stereo not given), the growth was 30.5% with T-47D breast; 45.9% with BT-549 breast; 13.5% in the experiment on MDA-MB-435 melanoma; 15.1% in the experiment on SW-620 colon; 21.7% in the experiment on MCF7 breast; 11.6% with HCT-116 colon. The growth was 14.7% in the experiment with HCC-2998 colon and 17.1% with KM12 colon.

Turning to `N#CC1=C(N)Oc2c(cnn2-c2ccc([N+](=O)[O-])cc2[N+](=O)[O-])C1c1ccccc1` (stereo not given), the growth in the experiment on T-47D breast was 98%; in the experiment with BT-549 breast it was 107%; in the experiment on MDA-MB-435 melanoma, 101%; in the experiment with SW-620 colon, 96.2%; in the experiment with MCF7 breast, 97%; in the experiment with HCT-116 colon it was 100%. The growth in the experiment on HCC-2998 colon and in the experiment with KM12 colon was 101% in each case.

Take `c1ccc(Cn2cnc3ccc(-c4nc(-c5ccc6c(c5)ncn6C5CCCCC5)cn5ccnc45)cc32)cc1`: the growth with T-47D breast was -2.12% (active); with BT-549 breast it was -44.7% (active); in the experiment on MDA-MB-435 melanoma it was -6.16% (active); in the experiment with SW-620 colon it was 2.17% (active); in the experiment with MCF7 breast, 2.03% (active); in the experiment with HCT-116 colon, -75.7% (active). For the same molecule, the growth was -88% (active) in the experiment on HCC-2998 colon and -39.4% (active) with KM12 colon.

In the case of `CCN(CC)CCn1c(=O)c2cc(OC)c(OC)cc2c2ccc3cc4c(cc3c21)OCO4`, the growth in the experiment on T-47D breast was 39.1%; with BT-549 breast it was 26.2%; with MDA-MB-435 melanoma it was 50.4%; with SW-620 colon it was 26%; in the experiment with MCF7 breast, 16.1%; with HCT-116 colon, 8.5% (active). Further, the growth with HCC-2998 colon was 74.9%; in the experiment with KM12 colon, 41.9%.

On to `CC1(C)NCCC[C@]2(C)[C@H]3CC[C@@H]4[C@H]5[C@H](C(=O)/C=C/c6ccco6)CC[C@]5(CO)CC[C@@]4(C)[C@]3(C)CC[C@@H]12`, for which the growth is 75.7% with T-47D breast; 89.1% in the experiment with BT-549 breast; 66.7% in the experiment on MDA-MB-435 melanoma; 69.7% with SW-620 colon; 46.6% in the experiment with MCF7 breast; 33.7% in the experiment on HCT-116 colon. Besides, the growth was 91.4% in the experiment with HCC-2998 colon and 82.9% with KM12 colon.

As to `COc1cc2c(-c3cc4c(cc3CNCCc3ccc5c(c3)OCO5)OCO4)cccc2c(OC)c1O`, the growth is 67.3% with T-47D breast; 91.3% with BT-549 breast; 96.9% in the experiment on MDA-MB-435 melanoma; 85.4% in the experiment on SW-620 colon; 76.8% in the experiment on MCF7 breast; 60.7% in the experiment with HCT-116 colon. Also, the growth in the experiment with HCC-2998 colon was 42.7%; with KM12 colon, 96.5%.

For the molecule `COc1cc(/C=C\c2cc(OC)c(OC)c(OC)c2)cc(NC(=O)/C=C/c2cc(OC)c(OC)c(OC)c2)c1OC`, the growth was 19.6% with T-47D breast; 26.2% in the experiment with BT-549 breast; -13.1% (active) in the experiment on MDA-MB-435 melanoma; 57% in the experiment on SW-620 colon; 27.6% with MCF7 breast; 41.1% in the experiment with HCT-116 colon. The growth in the experiment with HCC-2998 colon was 70.8%; in the experiment with KM12 colon, 28.7%.

For the molecule `CCOc1ccc(/C=N/Nc2cc(C)nc3ccc(Br)cc23)cc1`, the growth is 89.2% in the experiment with T-47D breast; 91.3% in the experiment with BT-549 breast; 92.6% in the experiment with MDA-MB-435 melanoma; 55.2% with SW-620 colon; 75.8% in the experiment on MCF7 breast; 36.6% with HCT-116 colon. The growth is 100% in the experiment with HCC-2998 colon and 84.6% in the experiment on KM12 colon.

`CCCCCCCC(=O)OCC/C=C/C1OC1C1OC(=O)/C=C\C=C\C(=O)N(C(C)=O)C(=O)/C=C(/C)CCC2OC2C1OC(=O)NC(C)=O` (stereo not given): the growth is 10.8% in the experiment with T-47D breast; 92.5% with BT-549 breast; 79% in the experiment on MDA-MB-435 melanoma; 83.1% in the experiment with SW-620 colon; 20.4% in the experiment on MCF7 breast; 3.69% (active) in the experiment with HCT-116 colon. Moreover, the growth in the experiment on HCC-2998 colon is 72.1%; with KM12 colon, 44.1%.
